Test results published in PubChem BioAssay (NCI).
This is part of a sample that, as a whole, favours compounds with a hit. Of some 79,000 tested, about 15% had one in any assay. A number with no mark means an inactive call. Activity calls are given as the source filed them. No stated cut-off is given here; in the data, active means growth inhibition above about 70%; inactive means the rest.

Legend:
[1] = NCI Yeast Anticancer Drug Screen. Data for the wt1 strain (AID 149);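 further: 0% = growth of vehicle-treated wt1 cultures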; conditions: S. cerevisiae wt1 strain (SPY 50644) growth inhibition, hits give high values
How it was run: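 Using yeast strain wt1, compound-induced growth inhibition was determined against vehicle-treated cultures.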

[2] = NCI Yeast Anticancer Drug Screen. Data for the rad50EPP+ strain (AID 151);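 further: 0% = growth of vehicle-treated control cultures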; conditions: S. cerevisiae rad50 mutant strain, hits give high values
How it was run: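 One strain with a rad50 alteration (rad50EPP+) was compound-treated, its growth then compared to that of vehicle controls.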

[3] = NCI Yeast Anticancer Drug Screen. Data for the mgt1 strain (AID 153); conditions: S. cerevisiae mgt1 mutant growth inhibition, hits give high values
How it was run: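 After exposure of the mgt1 yeast mutant to compound, growth was measured and reported as inhibition compared with vehicle controls.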

[4] = NCI Yeast Anticancer Drug Screen. Data for the rad50 strain (AID 155);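 further: 0% = growth of vehicle-only cultures of the same strain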; conditions: S. cerevisiae rad50 strain growth inhibition, hits give high values
How it was run: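 Relative growth inhibition (compound vs vehicle) was measured in yeast with a defined repair-gene alteration.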

[5] = NCI Yeast Anticancer Drug Screen. Data for the mec2-1 strain (AID 157); conditions: S. cerevisiae mec2-1 strain, hits give high values
How it was run: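 Test agents were screened against the mec2-1 yeast strain, with defined DNA repair or cell cycle alteration. Growth was scored as inhibition against vehicle-only controls.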

[6] = NCI Yeast Anticancer Drug Screen. Data for the rad14 strain (AID 159);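 further: 0% = growth of vehicle-treated control cultures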; conditions: S. cerevisiae rad14 strain growth inhibition, hits give high values
How it was run: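 Screen for anticancer potential: a yeast strain altered in DNA damage repair is grown with compound, and reduced growth is quantified against vehicle controls.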

[7] = NCI Yeast Anticancer Drug Screen. Data for the sgs1 mgt1 strain (AID 161);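 further: 0% = growth of cultures given vehicle only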; conditions: S. cerevisiae sgs1 mgt1 strain, hits give high values
How it was run: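 Mutant yeast exposed to compound; growth scored against vehicle-only wells.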

[8] = NCI Yeast Anticancer Drug Screen. Data for the CLN2oe strain (AID 163);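 further: 0% = growth of vehicle-only control cultures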; conditions: S. cerevisiae CLN2oe strain, hits give high values
How it was run: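 Here, growth inhibition in a cell-cycle-altered yeast strain after compound exposure was quantified against vehicle control growth.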

[9] = NCI Yeast Anticancer Drug Screen. Data for the cln2 rad14 strain (AID 165);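 further: 0% = growth equal to vehicle treated cultures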; conditions: S. cerevisiae cln2 rad14 strain, hits give high values
How it was run: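 Growth of compound-exposed yeast (cln2 rad14 genotype) measured and expressed as inhibition relative to vehicle.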

[10] = NCI Yeast Anticancer Drug Screen. Data for the bub3 strain (AID 167); conditions: S. cerevisiae bub3 mutant strain, hits give high values
How it was run: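 Screening used yeast with an engineered genetic alteration affecting cell cycle control. Compound-exposed cultures were compared with vehicle cultures, and reduced growth was taken as inhibition.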

[11] = NCI Yeast Anticancer Drug Screen. Data for the wt2 strain (AID 169);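 further: 0% = growth of vehicle-treated yeast cultures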; conditions: S. cerevisiae wt2 strain growth inhibition, hits give high values
How it was run: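 Genetically defined yeast strains from a DNA-repair/cell-cycle panel were used. Compound-exposed yeast growth was measured, and the inhibition was calculated relative to vehicle treatment.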

[12] = at 5.0 µM (retest, dose inferred, filed as 0.5)
[13] = at 50.0 µM (retest, dose inferred, filed as 5.0)

**Q.** Which growth inhibition ([1]; at 1.2 µM) does the source give for `CC(C)(C)c1nc2c(o1)C(=O)c1ccccc1C2=O` here?
**A.** -30%

**Q.** And the growth inhibition ([1]; at 3.7 µM)?
**A.** -20%

**Q.** And the growth inhibition ([1]; at 11.0 µM)?
**A.** -5%

**Q.** And the growth inhibition ([1]; at 33.0 µM)?
**A.** 63%

**Q.** What about the growth inhibition ([1]; at 100.0 µM) of the same molecule?
**A.** 95% (active)

**Q.** What about the growth inhibition ([2]; at 1.2 µM) of the same molecule?
**A.** -19%

**Q.** And the growth inhibition ([2]; at 3.7 µM)?
**A.** -17%

**Q.** What about the growth inhibition ([2]; at 11.0 µM) of the same molecule?
**A.** -7%

**Q.** What about the growth inhibition ([2]; at 33.0 µM) of the same molecule?
**A.** 87% (active)

**Q.** And the growth inhibition ([2]; at 100.0 µM)?
**A.** 97% (active)

**Q.** And the growth inhibition ([3]; at 1.2 µM)?
**A.** -21%

**Q.** What about the growth inhibition ([3]; at 3.7 µM) of the same molecule?
**A.** -16%

**Q.** And the growth inhibition ([3]; at 11.0 µM)?
**A.** 19%

**Q.** What about the growth inhibition ([3]; at 33.0 µM) of the same molecule?
**A.** 75% (active)

**Q.** What about the growth inhibition ([3]; at 100.0 µM) of the same molecule?
**A.** 95% (active)

**Q.** What about the growth inhibition ([4]; at 1.2 µM) of the same molecule?
**A.** -56%

**Q.** And the growth inhibition ([4]; at 3.7 µM)?
**A.** -15%

**Q.** What about the growth inhibition [4, 12] of the same molecule?
**A.** 23%

**Q.** What about the growth inhibition ([4]; at 11.0 µM) of the same molecule?
**A.** 32%

**Q.** What about the growth inhibition ([4]; at 33.0 µM) of the same molecule?
**A.** 90% (active)

**Q.** What about the growth inhibition [4, 13] of the same molecule?
**A.** 91% (active)

**Q.** And the growth inhibition ([4]; at 50.0 µM)?
**A.** 85.2% (active)

**Q.** And the growth inhibition ([4]; at 100.0 µM)?
**A.** 97% (active)

**Q.** And the growth inhibition ([5]; at 1.2 µM)?
**A.** 11%

**Q.** And the growth inhibition ([5]; at 3.7 µM)?
**A.** 15%

**Q.** And the growth inhibition [5, 12]?
**A.** 14%

**Q.** What about the growth inhibition ([5]; at 11.0 µM) of the same molecule?
**A.** 27%

**Q.** What about the growth inhibition ([5]; at 33.0 µM) of the same molecule?
**A.** 57%

**Q.** And the growth inhibition [5, 13]?
**A.** 77% (active)

**Q.** What about the growth inhibition ([5]; at 50.0 µM) of the same molecule?
**A.** 94% (active)

**Q.** What about the growth inhibition ([5]; at 100.0 µM) of the same molecule?
**A.** 94% (active)

**Q.** What about the growth inhibition ([6]; at 1.2 µM) of the same molecule?
**A.** -15%

**Q.** What about the growth inhibition ([6]; at 3.7 µM) of the same molecule?
**A.** -5%

**Q.** And the growth inhibition ([6]; at 11.0 µM)?
**A.** 13%

**Q.** What about the growth inhibition ([6]; at 33.0 µM) of the same molecule?
**A.** 79% (active)

**Q.** What about the growth inhibition ([6]; at 100.0 µM) of the same molecule?
**A.** 98% (active)

**Q.** What about the growth inhibition [7, 12] of the same molecule?
**A.** 32%

**Q.** What about the growth inhibition [7, 13] of the same molecule?
**A.** 70% (active)

**Q.** And the growth inhibition ([7]; at 50.0 µM)?
**A.** 93.3% (active)

**Q.** And the growth inhibition ([8]; at 1.2 µM)?
**A.** -3%

**Q.** What about the growth inhibition ([8]; at 3.7 µM) of the same molecule?
**A.** -8%

**Q.** And the growth inhibition ([8]; at 11.0 µM)?
**A.** 6%

**Q.** What about the growth inhibition ([8]; at 33.0 µM) of the same molecule?
**A.** 65%

**Q.** And the growth inhibition ([8]; at 100.0 µM)?
**A.** 96% (active)

**Q.** And the growth inhibition [9, 12]?
**A.** 3%

**Q.** What about the growth inhibition [9, 13] of the same molecule?
**A.** 42%

**Q.** What about the growth inhibition ([9]; at 50.0 µM) of the same molecule?
**A.** 92.1% (active)

**Q.** What about the growth inhibition ([10]; at 1.2 µM) of the same molecule?
**A.** -3%

**Q.** What about the growth inhibition ([10]; at 3.7 µM) of the same molecule?
**A.** 12%

**Q.** And the growth inhibition [10, 12]?
**A.** 52%

**Q.** And the growth inhibition ([10]; at 11.0 µM)?
**A.** 36%

**Q.** What about the growth inhibition ([10]; at 33.0 µM) of the same molecule?
**A.** 87% (active)

**Q.** And the growth inhibition [10, 13]?
**A.** 90% (active)

**Q.** What about the growth inhibition ([10]; at 50.0 µM) of the same molecule?
**A.** 93% (active)

**Q.** And the growth inhibition ([10]; at 100.0 µM)?
**A.** 97% (active)

**Q.** What about the growth inhibition ([11]; at 1.2 µM) of the same molecule?
**A.** -41%

**Q.** What about the growth inhibition ([11]; at 3.7 µM) of the same molecule?
**A.** -26%

**Q.** And the growth inhibition ([11]; at 11.0 µM)?
**A.** 32%

**Q.** What about the growth inhibition ([11]; at 33.0 µM) of the same molecule?
**A.** 72% (active)

**Q.** And the growth inhibition ([11]; at 100.0 µM)?
**A.** 94% (active)
